Data reported in PubChem BioAssay AID504834 (National Center for Advancing Translational Sciences (NCATS), 2011).
Among all 320,000 compounds or so, about 22,000 (6.9%) were called active. Not shown: some 27% with an inconclusive outcome. Calls come from the whole dose curve; as a rule, active = well fitted inhibition curve with a large enough effect; inconclusive = small, poorly fitted or top-dose-only effect, or another doubt; inactive = no such curve, though single readings can be large or run the other way. Many of the other results were omitted from the sample, so actives are more common in it than they were.

assay: Primary qHTS for delayed death inhibitors of the malarial parasite plastid, 96 hour incubation; conditions: P. falciparum luciferase reporter growth; series mostly up to 28.7 µM; activity change, negative = inhibition: at the top concentration
Outline: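 Infected RBCs, 2% Hct / 0.05% parasitemia final; luciferase-reporter P. falciparum; cpd 96 h, 37 C, 5% CO2; luciferase detection reagent; luminescence.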
% is set by controls: 0 for no effect and ±100 for the full control effect; potency is the fitted concentration of half-maximal effect.

Compound	activity change, negative = inhibition	Potency
CC(CC(=O)Nc1cc(C(F)(F)F)ccc1Cl)c1ccccc1 (configuration not stated)	4.23% (inactive)	
NC(N)=Nc1nc(-c2ccccc2)c2cc(Cl)ccc2n1	51.4% (inactive)	
COc1ccc2c(c1OC)C(=O)N(c1ccc(O)cc1)C2	39% (inactive)	
CCOC(=O)c1ccccc1NC(=O)CSc1nc2ccccc2c(=O)[nH]1	-0.129% (inactive)	
CC1(C)O[C@@H]2[C@H](O1)[C@@H](CO)O[C@H]2n1c(N2CCCCC2)nc2c(N)ncnc21	8.05% (inactive)	
CC(=O)c1ccc(NC(=O)C2CC(=O)Nc3nc4ccccc4n32)cc1 (configuration not stated)	5.37% (inactive)	
Cc1ccc(C)c(OCCC(=O)OCC(=O)N2CCN(c3ccccc3)CC2)c1	-25.7% (inactive)	
CC(C)(CNC(=O)c1cc(=O)[nH]c2ccccc12)N1CCOCC1	-11.1% (inactive)	
C/C=N/N(c1ccccc1)c1ccccc1	51.4% (inactive)	
CC(=O)NS(=O)(=O)c1ccc(NC(=O)/C=C/c2ccccc2Cl)cc1	2.7% (inactive)	
c1ccc(C2=Nc3cccc4cccc(c34)N2)cc1		11.7 µM (active)
COc1ccc(OC)c(CN2CCN(C(=O)CNC(=O)c3cc(C)cc(C)c3)CC2)c1	48.5% (inactive)	
O=C(NCC1CCCO1)/C(=C/c1ccc(Cl)cc1)NC(=O)c1ccccc1 (configuration not stated)	-28.1% (inactive)	
Cn1c(=O)c2c(ncn2CC(COCc2ccccc2Cl)OCc2ccccc2Cl)n(C)c1=O (configuration not stated)		9.28 µM (active)
CN1CCN(c2ccc(S(=O)(=O)N3CCOCC3)cc2NC(=O)CCc2ccccc2)CC1	-0.796% (inactive)	
CC(OC(=O)CNC(=O)c1ccc(Cl)c([N+](=O)[O-])c1)C(=O)NCc1ccco1 (configuration not stated)	7.29% (inactive)	
CC(=O)OC(C(=O)NCCc1ccccc1)c1cccnc1 (configuration not stated)	20.2% (inactive)	
Oc1ccc(-c2cccc(-c3ccc(O)cc3)c2)cc1	40.9% (inactive)	
CCOc1ccc(S(=O)(=O)NCCSc2ccccc2)cc1	61.3% (inactive)	
O=C(c1ccco1)N1CCN(C(=O)c2ccc(COc3ccc(F)cc3)o2)CC1	-1.91% (inactive)	
Cc1cc(OCCCCOc2ccc(C#N)cc2)ccc1[N+](=O)[O-]	12.6% (inactive)	
Cc1ccc(NC(=O)Nc2cc(-c3ccccc3)nn2C)cc1Cl	22.7% (inactive)	
COC(=O)c1ccccc1NC(=O)CSc1ccccn1		2.94 µM (active)
CCOc1ccc(-c2nc(C)sc2CC(=O)O)cc1	-1.13% (inactive)	
O=C(Nc1cccc(C(F)(F)F)c1)c1cnccn1	16.6% (inactive)	
Cc1ccc2nc(/C(C#N)=C\c3ccc(OC(=O)c4cccs4)cc3)[nH]c2c1		9.28 µM (active)

Compound	activity change, negative = inhibition	Potency
Cc1cc(OCC(=O)Nc2c(C)n(C)n(-c3ccccc3)c2=O)ccc1[N+](=O)[O-]	-12.6% (inactive)	
CCNc1nc(Oc2ccc(C(=O)OC)cc2)nc(N2CCOCC2)n1	-8.27% (inactive)	
Cc1ccc(S(=O)(=O)N2CCN(C)CC2)cc1	-1.36% (inactive)	
CC(C)N(Cc1nnc(-c2ccc(Cl)cc2)o1)C(=O)C1=COCCO1	-0.891% (inactive)	
COc1ccc(Nc2nc(Cl)nc(NCc3ccco3)n2)cc1	48.6% (inactive)	
CCCCn1c(N)c(N(CC)C(=O)c2ccc(N(C)S(=O)(=O)c3ccc(C)cc3)cc2)c(=O)[nH]c1=O	-16.1% (inactive)	
COc1ccc(C(=O)NCc2nnc(SCCOc3ccccc3)n2C)cc1	11.2% (inactive)	
COc1ccc(N(CC(=O)NC2CCCCC2)S(=O)(=O)c2c(C)[nH]c(=O)[nH]c2=O)cc1		5.86 µM (active)
CCCN1C(=O)C(Cc2nc3ccccc3c(=O)n2-c2ccccc2)c2cc(C)ccc21 (configuration not stated)		6.57 µM (active)
CCN1C(=S)N[C@@H](c2cccc(C(F)(F)F)c2)C(C(=O)OC)=C1C	76.3% (inactive)	
COc1ccc(/C=C(\C#N)C(=O)OCC(=O)N(C)C2CCS(=O)(=O)C2)cc1 (configuration not stated)	11.7% (inactive)	
CC(NC(=O)COc1ccc(-c2ccccc2)cc1)C1CCCO1 (configuration not stated)	38.1% (inactive)	
COc1ccccc1NC(=O)CSc1nnc(CNC(=O)c2ccccc2F)o1		1.65 µM (active)
Nc1nc(SCC(=O)Nc2cc(C(F)(F)F)ccc2Cl)[nH]c(=O)c1NC(=O)c1ccco1	48.7% (inactive)	
COc1cccc(CNS(=O)(=O)c2ccc3c(c2)CC(C)N3C(=O)C2CCC2)c1 (configuration not stated)	-9.19% (inactive)	
Cn1c(=NC(=O)CSCC(=O)N2CCCCC2)sc2ccccc21	34.9% (inactive)	
CSCCC(NC(=O)c1ccccc1)C(=O)N1CCCCCCC1 (configuration not stated)	-26.5% (inactive)	
COC(=O)c1cc(NC(=O)c2nn(C)c(=O)c3ccccc23)cc(C(=O)OC)c1	59.9% (inactive)	
CCCCNc1nc2c(c(=O)[nH]c(=O)n2C)n1CCOc1ccccc1	-22.4% (inactive)	
COc1ccc(-n2ncc3c2CC(C)(C)CC3NC(=O)CCc2c(C)nn(C)c2C)cc1 (configuration not stated)		10.4 µM (active)
COc1cc([C@H](Cc2ccccc2)NC(C)=O)oc(=O)c1		2.94 µM (active)
CCc1ccc(C(=O)N2CCN(S(=O)(=O)c3sc(C(=O)O)c(C)c3C(=O)O)CC2)cc1	-17.5% (inactive)	
CC(=O)Nc1cccc(Nc2nc(-c3cccs3)nc3ccccc23)c1		9.28 µM (active)
CCOc1ccc(/C=C(/NC(=O)c2ccccc2)C(=O)NCCC(=O)O)cc1	-17.1% (inactive)	
CCOc1ccccc1N1CCN(C(=S)Nc2ccc(S(N)(=O)=O)cc2)CC1	-29.4% (inactive)	
O=C(Nc1ccc(S(=O)(=O)Nc2nccs2)cc1)c1cc(=O)[nH]c2ccccc12	16.1% (inactive)	
